The values below come from PubChem BioAssay AID1851 (National Center for Advancing Translational Sciences (NCATS), 2009).

As usually defined, the AC50 is the midpoint of the concentration-response curve, whichever way the signal moves.

“And” between values parts separate entries of the source, which are not always exact repeats. Equal values may be shown once. The whole screen tested about 16,000 compounds, of which about 4,000 (25%) were called active. Not shown: some 26% with an inconclusive outcome. Calls follow the shape of the dose curve; as a rule, active = well fitted curve in the direction sought with a large enough effect; inconclusive = small, poorly fitted or top-dose-only effect, or effect the other way; inactive = no such curve, though single readings can be large or run the other way. The list is a sample of the results.
% is scaled to controls: 0 for no effect and ±100 for the full control effect.

This experiment deals with Cytochrome P450 2C9 (Homo sapiens) (UniProt P11712). Put plainly: Cytochrome panel assay with activity outcomes. The note with it: recombinant CYP, pro-luciferin dealkylation, luminescence, p450-cyp2c9; series mostly up to 57.1 µM; activity, negative = inhibition: at the top concentration.
Cytochrome P450 2C9 (Homo sapiens), sequence (P11712 whole entry, looked up): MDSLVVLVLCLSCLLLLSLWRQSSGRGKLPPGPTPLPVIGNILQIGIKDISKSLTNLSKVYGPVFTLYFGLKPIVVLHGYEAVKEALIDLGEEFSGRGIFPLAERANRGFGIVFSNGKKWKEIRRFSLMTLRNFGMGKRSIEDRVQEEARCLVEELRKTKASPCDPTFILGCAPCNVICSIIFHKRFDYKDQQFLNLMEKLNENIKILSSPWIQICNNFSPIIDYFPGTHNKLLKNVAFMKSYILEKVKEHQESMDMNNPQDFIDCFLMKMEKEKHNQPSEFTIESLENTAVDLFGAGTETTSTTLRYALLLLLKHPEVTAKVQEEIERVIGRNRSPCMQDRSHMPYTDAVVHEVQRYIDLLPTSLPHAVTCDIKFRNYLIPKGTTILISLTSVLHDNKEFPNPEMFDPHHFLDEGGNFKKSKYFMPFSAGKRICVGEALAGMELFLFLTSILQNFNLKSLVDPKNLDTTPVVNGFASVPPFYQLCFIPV
With `CC(C)(O)C#Cc1ccc(C(=O)NCc2cccs2)s1`, the AC50 was 25.1 µM (active).
Turning to `Nc1ccc(C(=O)NCC(=O)O)cc1`, the activity, negative = inhibition was 9.9% [at 25.6 µM] (inactive).
For the compound `COc1ccc(C(=O)N2CCC3(CCN(Cc4ccccc4OC)CC3)CC2)cc1`, the “activity, negative = inhibition” value was 11.6% (inactive).
The same measure, in the same setting: as for `O=c1c(-c2ccc(Cl)cc2)nc2cnc(N3CCOCC3)nc2n1CCc1ccccc1`, the figure is 9.02% (inactive).
`COCCN=C1Sc2nc3c(C)cccc3cc2CN1Cc1ccco1`: the AC50 was 4.47 µM (active).
For `c1ccc(CNc2ccnc(-c3cccnc3)n2)cc1`, the activity, negative = inhibition is -12.1% [at 2.29 µM] (inactive).
In the case of `COc1ccc(O[C@H]2C=C[C@@H](c3ccccc3)O[C@H]2COC(=O)CC/C(C)=N/O[C@@H]2O[C@H](COC(C)=O)[C@H](OC(C)=O)[C@H](OC(C)=O)[C@H]2OC(C)=O)cc1`, the activity, negative = inhibition is -25.6% [at 11.4 µM] (inactive).
Same read-out and setting: as for `CN(C)CC(O)COc1cccc(OCC(O)CN(C)C)c1` (stereo not drawn), the figure is -0.701% (inactive); as for `CN(C)CC(O)COc1ccc(C(C)(C)c2ccc(OCC(O)CN(C)C)cc2)cc1` (stereo not drawn), -1.3% (inactive).
For the compound `N#CCCn1c(=O)c(CCc2ccccc2)nc2cnc(Oc3cccc(Cl)c3)nc21`, the AC50 is 3.16 µM (active).
Still for that read-out and setting: as for `O=C(c1cc(-c2ccncc2)nc2ccccc12)N1CCN(c2ccc(N3CCOCC3)nn2)CC1`, the figure is 1.26 µM (active).
In the case of `Clc1cccc(Nc2ncnc3ccc(Br)cc23)c1`, the AC50 was 14.1 µM (active).
In the case of `O=C(O)c1ccc(C(=O)c2ccccc2C(=O)O)cc1C(=O)O`, the activity, negative = inhibition was -6.86% [at 11.4 µM] (inactive).
The same measure, in the same setting: the result for `N[C@@H](C(=O)O)c1ccc(C(=O)O)c(O)c1` reads -29% (inactive).
On to `CCOC(=O)/C(C(N)=NCCCO)=C(/O)c1ccccc1`, for which the “activity, negative = inhibition” value was -20% (inactive).
As to `COc1ccc(NC(=S)N(CCc2nc3cc(C)c(C)cc3[nH]2)Cc2cccnc2)cc1`, the concentration at half-maximal activity (AC50) was 7.94 µM (active).
Consider `O=C(COC(=O)c1cccc(S(=O)(=O)N2CCOCC2)c1)Nc1nc(-c2ccccc2Cl)cs1`, for which the AC50 was 4.47 µM (active).
Turning to `CO/N=C(/CNC(=O)c1cccc(Cl)c1)c1ccc(Cl)cc1`, the AC50 is 3.55 µM (active).
For the compound `c1cc(CNCCCN2CCOCC2)ccn1`, the “activity, negative = inhibition” value was -17.4% (inactive).
With `FC(F)(F)c1nc2nc(Cl)c(Cl)nc2n1CCCN1CCOCC1`, the AC50 was 2.51 µM (active).
Regarding `O=C(CCc1ccccc1)NNC(=O)c1ccco1`, the “activity, negative = inhibition” value is -10.8% (inactive).
On the same count and under the same terms, as for `O=C(N[C@@]1(C(=O)O)C[C@@H]1c1ccccc1)c1ccccc1`, the figure is 5.78% [at 11.4 µM] (inactive).
On to `CCCCC(=O)NCCc1c(Cc2ccccc2)[nH]c2ccccc12`, for which the “activity, negative = inhibition” value is -4.23% (inactive).
Regarding `C[C@@H]1/C=C\CC(=O)OC[C@H]2O[C@@H](C=C[C@@H]2O)[C@H](C)/C=C\CC(=O)OC[C@H]2O[C@H]1C=C[C@@H]2O`, the activity, negative = inhibition is -9.33% [at 11.4 µM] (inactive).
With `CC[N+](CC)(CC)CC[C@](O)(c1ccccc1)C1CCCCC1`, the activity, negative = inhibition is -9.66% [at 25.6 µM] (inactive).
On the same count and under the same terms, as for `CN(Cc1ccco1)c1ncncc1-c1ccccc1C(F)(F)F`, the figure is -7.74% [at 2.29 µM] (inactive).
As to `COc1ccc(C(O)P(=O)(OC(C)C)OC(C)C)cc1OC` (stereo not drawn), the AC50 is 7.94 µM (active).
Consider `CCOC(=O)C1(C(=O)O)NC(=O)CC1c1ccccc1` (stereo not drawn), for which the “activity, negative = inhibition” value is -28.6% (inactive).
`CN(C)C(=O)c1cn(N(C)c2ncc(C(F)(F)F)cc2Cl)c(=O)c2ccccc12`: the half-maximal activity concentration (AC50) is 2.82 µM (active).
Take `CCN(CC)C(=O)C1CCCN(c2ccc([N+](=O)[O-])cc2/C=N/NC(=O)c2ccc([N+](=O)[O-])cc2)C1` (stereo not drawn): the AC50 was 12.6 µM (active).
As to `Nc1cc(N)nc(SCC(=O)c2ccccc2)n1`, the “activity, negative = inhibition” value was -23.1% (inactive).
As for `CSc1nc2n(n1)C(c1cc(Br)ccc1F)C(C(=O)N(C)C)=C(C)N2` (stereo not drawn), the AC50 is 22.4 µM (active).
The same measure, in the same setting: the result for `O=C(c1cnc(N2CCN(c3ncccn3)CC2)c2ccccc12)N1CCN(c2ccccn2)CC1` reads 3.55 µM (active); that for `CC(=O)OCC1=C(C(=O)O)N2C(=O)[C@@H](NC(=O)Cc3cccs3)[C@@H]2SC1`, “inactive”.
For `CCN1C(=O)[C@H]2[C@H]3[C@H](O)[C@H](O)C/C(=N/OC[C@@H](O)COCc4ccco4)[C@@H]3CC[C@@H]2C1=O`, the activity, negative = inhibition is 21.5% [at 11.4 µM] (inactive) and 18.6% [at 11.4 µM] (inactive).
For the compound `C/C(CCN1CCCCc2nc(C)c(C)cc21)=N\O[C@@H](C)c1cc(-c2c(C)cc(C)cc2C)no1`, the AC50 was 2.51 µM (active).
For the compound `Nc1c(OCC(=O)O)ccc2cc(S(=O)(=O)O)ccc12`, the “activity, negative = inhibition” value was -7.12% [at 11.4 µM] (inactive).
With `C[N@+]1(CCC(=O)c2ccccc2)CC[C@H]2CC[C@H](C2)C1`, the activity, negative = inhibition is 8.55% [at 11.4 µM] (inactive).
The same measure, in the same setting: as for `O=C(O)c1cc2ccccc2c(Cc2cc3ccccc3c(C(=O)O)c2O)c1O` (tested in a mixture with another compound), the figure is -15.8% [at 25.6 µM] (inactive).
On to `CCN(CC)c1ccc2c(c1)OC(N)=C(C#N)C2c1cccnc1` (stereo not drawn), for which the AC50 is 7.94 µM (active).
With `OCCN1CCOCCOCCN(CCO)CCN(CCO)CC1`, the “activity, negative = inhibition” value is -16.3% (inactive).
For the compound `Cc1cnc(CNc2ncnc3ccc(-c4cccc(C#N)c4)cc23)cn1`, the activity, negative = inhibition was -16.4% [at 2.29 µM] (inactive).
With `C=CCSc1ccsc1C(=O)O`, the “activity, negative = inhibition” value is -14.3% (inactive).
